According to PubChem BioAssay (NCI):
About 83,000 compounds went through this panel and 20% of them were active in at least one assay; those are over-represented in the sample as a whole.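 96-well plates, one dose, 48 hours. Percent growth reported; active if below 10.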 A number with no mark means an inactive call. Calls of active or inactive are those of the source.

Experiments:
Assay in all cases: NCI-60 one-dose screen, 48 h (100 = growth as untreated, 0 = no growth, -100 = all killed)
Details in all cases: 10 µM unless noted
[1] = system: T-47D breast
[2] = system: BT-549 breast
[3] = system: MDA-MB-435 melanoma
[4] = system: SW-620 colon
[5] = system: MCF7 breast
[6] = system: HCT-116 colon
[7] = system: HCC-2998 colon
[8] = system: KM12 colon

Row | SMILES | growth [1] | growth [2] | growth [3] | growth [4] | growth [5] | growth [6] | growth [7] | growth [8]
1 | CS(=O)/C(C#N)=C\C=C\c1cccc(Cl)c1 (stereo unspecified) | 16.5% | 9.95% (active) | 5.01% (active) | 14.9% | 12.9% | -28.1% (active) | -31.1% (active) | 12.5%
2 | N=C(N)c1ccc(OCCSCCOc2ccc(C(=N)N)cc2)cc1 | 50.5% | 11.1% | 79.9% | 87.6% | 58.1% | 68.4% | 79.7% | 62.2%
3 | CC(C)=CC(=O)N[C@H]1CC[C@]2(C)C3CC[C@]4(C)C(C(C)N(C)C)=CCC4C3CCC2[C@H]1O (stereo partly specified) | 38.6% | 54.4% | -33.8% (active) | -23.5% (active) | 11.4% | 2.25% (active) | 35.8% | 23.2%
4 | CC(=O)O[C@H]1CC[C@]2(C)[C@H]3CC=C4[C@@H]5CC(C)(C)CC[C@]5(C(=O)N5CCN(CCC#N)CC5)CC[C@@]4(C)[C@]3(C)CC[C@H]2C1(C)C | 29% | 40.9% | 31.5% | 19.4% | 11.6% | -2.33% (active) | 47.7% | 28.6%
5 | O=C(CSc1nnnn1-c1ccccc1)Nc1ccc(Oc2ccccc2)cc1 | 90.9% | 112% | 106% | 98.9% | 102% | 104% | 100% | 99.4%
6 | Cc1nn(-c2ccc([N+](=O)[O-])cc2)c2ncnc(N/N=C/c3ccccc3O)c12 | 11.6% | 30.6% | 26.5% | 25.1% | 11.9% | 18.1% | 40.4% | 22.3%
7 | Cc1cccc(N2C(=O)/C(=C/C(Cl)=C/c3ccc([N+](=O)[O-])cc3)SC2=S)c1C | 5.42% (active) | 3.15% (active) | 10.4% | 0.401% (active) | 15.2% | -38.8% (active) | 42% | 19.3%
8 | C=C1SC(=Nc2ccccc2Cl)N(C(=O)c2sc3ccccc3c2Cl)C1(C)C | 34.7% | 85.2% | 99.1% | 68% | 21.2% | 54% | 72.9% | 29%
9 | Nc1c(C(=O)Nc2cccc3ncccc23)sc2nc3c(cc12)CN(Cc1ccccc1)CC3 | 41.3% | 71.5% | 22.1% | 83.7% | 53.1% | 74.2% | 93.5% | 86.7%
10 | COc1cccc(-c2cn3nc(-c4cn(C)c5ccccc45)sc3n2)c1 | 89.9% | 102% | 36.5% | 89.7% | 79.5% | 91.7% | 93.5% | 72.6%
11 | CC12OC(CC(O)C1O)n1c3ccccc3c3c4c(c5c6ccccc6n2c5c31)C(=O)N(CCN1CCCC1)C4=O (stereo unspecified) | 21.9% | 52.9% | 30.4% | 13.9% | 2.15% (active) | 13.4% | 13.3% | 27.9%
12 | CCOC(=O)NC(=S)n1oc(=O)c2ccccc21 | 99.2% | 111% | 101% | 97.5% | 100% | 101% | 101% | 103%
13 | CSc1nc(-c2ccco2)c(C#N)c(=O)n1C | 107% | 92.6% | 102% | 97% | 98% | 100% | 1.62% (active) | 103%
14 | O=C(/C=C/c1ccccc1Cl)c1cccc(OCCCCOc2cccc(C(=O)/C=C/c3ccccc3Cl)c2)c1 | 91.2% | 116% | 106% | 99% | 51.7% | 50.1% | 104% | 101%
15 | COc1cc2c(c(OC)c1OC)CCC(c1cccc(C(=O)Nc3ccc(Br)cc3)c1)O2 (stereo unspecified) | 28.9% | 69% | 81.9% | 88.7% | 67.1% | 60.6% | 71.5% | 65.2%
16 | N#CC1=C(N)Oc2c(sc3c(F)cccc23)C1c1ccc([N+](=O)[O-])cc1 (stereo unspecified) | -3.63% (active) | -48.3% (active) | -28.7% (active) | -33.7% (active) | -18.1% (active) | -84.8% (active) | -40.8% (active) | -32.4% (active)

Row | SMILES | growth [1] | growth [2] | growth [3] | growth [4] | growth [5] | growth [6] | growth [7] | growth [8]
17 | Clc1ccc(Nc2ncc(Cc3cccc(Cl)c3Cl)s2)cc1 | 77.9% | 129% | 105% | 101% | 90.9% | 92.8% | 101% | 101%
18 | C=C(C)[C@@H]1CC[C@]2(C(=O)Nc3ccccn3)CC[C@]3(C)[C@H](CC[C@@H]4[C@@]5(C)CCCNC(C)(C)[C@@H]5CC[C@]43C)[C@@H]12 | 25.9% | 25.7% | 2.12% (active) | -31.7% (active) | 8.22% (active) | -43.4% (active) | 5.09% (active) | 10.6%
19 | CCCOC(=O)Nc1nc2ccc(SCC)cc2s1 | 84.8% | 85.5% | 3.85% (active) | 52.5% | 43.7% | 62.8% | 79.7% | 58.6%
20 | Cc1ccc2cnc(N)c(C#Cc3cc(C(=O)Nc4ccc(CN5CCN(C)CC5)c(C(F)(F)F)c4)cnc3C)c2c1 | 66.8% | 16.5% | -69.3% (active) | -77.3% (active) | -50.8% (active) | -83.9% (active) | 54% | 0.561% (active)
21 | CCN1C(=O)N(CC)C2C1NN=c1s/c(=C\c3ccc(OC)cc3)c(=O)n12 (stereo unspecified) | 57.3% | 9.76% (active) | -23.7% (active) | 22.8% | 14.4% | 9.53% (active) | 15.4% | 10.5%
22 | COc1cc(C[C@H]2COc3cc(O)cc(O)c3C2=O)ccc1O | 31.3% | 27.8% | -22.5% (active) | 23.1% | 22.6% | 12.6% | 88.2% | 24.7%
23 | COc1ccc(-c2cc(C(=O)N3N=C(c4ccc(N)cc4)CC3c3ccc(Cl)cc3)c3cc(OC)ccc3n2)cc1 (stereo unspecified) | 66.7% | 29.8% | 9.88% (active) | 35.5% | 38.6% | 1.85% (active) | 83.3% | 52.3%
24 | CCCc1cc(=O)oc2c(C(=O)CC(C)C)c(O)c(CC=C(C)C)c(O)c12 | 13.5% | 1.17% (active) | 24.3% | 27.4% | 7.3% (active) | 14.3% | 11% | 18.9%
25 | CN(C)/C(N)=N/N=C(\c1ccccc1)c1ccccn1 | 110% | 99.8% | 113% | 104% | 105% | 89.5% | 94.3% | 99.1%
26 | O=C(NN1C(=O)CSC1c1cccc([N+](=O)[O-])c1)c1ccc(NC(=O)c2ccccn2)cc1 (stereo unspecified) | 94.7% | 99.6% | 98.9% | 104% | 89.2% | 98.3% | 90% | 93.8%
27 | CS(=O)(=O)Nc1cc(-c2ccc3ncnc(Nc4ccc(OCc5ccccn5)c(Cl)c4)c3c2)cnc1Cl | -25.3% (active) | -3.21% (active) | 7.34% (active) | 5.12% (active) | 4.74% (active) | 9.28% (active) | 3.04% (active) | -5.09% (active)
28 | C#Cc1cccc(Nc2ncnc3cc(NC(=O)CCl)ccc23)c1 | -52.7% (active) | -76.7% (active) | -70.8% (active) | -61.6% (active) | -50.4% (active) | -76.3% (active) | -88.3% (active) | -74.3% (active)
29 | N#Cc1c(-c2ccc(Br)cc2)nc2c(N=Nc3ccc(S(N)(=O)=O)cc3)c(N)nn2c1N | 31.5% | 73.8% | 56.2% | 44.1% | 31.6% | 24.9% | 61.8% | 51.8%
30 | COc1ccc(/C=C(\C(=O)NCc2cccnc2)S(=O)(=O)c2ccccc2)cc1OC | 12.1% | 35.5% | -8.51% (active) | 11.9% | 12.9% | 15% | 96.6% | 52.8%
31 | CNC(=O)NCC1OC(n2cnc3c(NC(=O)Nc4ccccc4)ncnc32)C2OC(=O)CC12 (stereo unspecified) | 91.6% | 100% | 101% | 106% | 97.9% | 98.7% | 93.1% | 106%
32 | CCCCCCCCn1ccc2cc(NC(=O)CN=[N+]=[N-])ccc21 | 94% | 86.5% | 108% | 101% | 91.1% | 97.5% | 117% | 99.4%
